# Test results reported in PubChem BioAssay AID1508600 (Functional Genomics Laboratory (NCATS/FGL), 2020).
# About 3,700 (7%) of roughly 53,000 sequences were called active.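 The calls were made as follows: active = gene knockdowns whose robust z-score for IL-1 alpha signal is at least 2 or at most -2, so actives lie on both sides; inactive = the rest.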 The full list was thinned out, with actives kept by preference.
# Assay: Components of the Cytosolic LPS Sensing Pathway: Gene Identification via Genome-wide siRNA Screen;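 also: robust z of the log signal after scaling to non-targeting control siRNA wells of the plate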
# Conditions: RAW264.7 macrophages, IL-1a HTRF, actives lie on both sides, screened at 100 nM (by protocol), cells primed 5 h with Pam3CSK4 first
# Method in brief: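 Read-out: IL-1a HTRF on supernatant, divided by plate negative-control median ×100, log-transformed and converted to robust z-score. Cells were RAW264.7 given 100 nM siRNA, Pam3CSK4-primed 5 hours, then LipidA-transfected 24 hour.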
row,Sequence,z-score
1,GGUCAUCGAAUCUGGAGUATT against Pyroxd1,-0.282 (inactive)
2,CCCAUUUCACUUCAGUUUGTT against Osbp2,-0.253 (inactive)
3,GGAAAUCAGAGCUGAGUUATT against Ankrd6,0.0763 (inactive)
4,CGGUAUAUAGAUCACUUCUTT against Olfr56,0.276 (inactive)
5,GGGCAAGACUUAAUUUUGGTT against Dppa1,-0.36 (inactive)
6,GAUGGAUCGAACUCUGCACTT against Stard10,-0.957 (inactive)
7,GGCUUCCUACCUAAGGCUUTT against Bora,-0.924 (inactive)
8,GGCUCUAUGUUUAUAAUGATT against Olfm5,-2.07 (active)
9,GGGUAGGGCAGUCUACUUATT against F2r,-0.407 (inactive)
10,GGAUUUUCAAUUCAUACCCTT against Psmb1,-0.189 (inactive)
11,CCUAGUAAUGUCCAUUGUGTT against Endod1,0.0364 (inactive)
12,GCGGAUUUACACCUUAUCUTT against Bpi,-1.15 (inactive)
13,GGAAUCUUCCAGAACUAAATT against Rufy1,0.912 (inactive)
14,GGGAAUUGAUGAAAGCUCUTT against Gigyf2,-0.369 (inactive)
15,GCGCACAGUACAUUCAUUUTT against Drd5,3.62 (active)
16,CCCUGUUAAGGAAUGCAAATT against Chil1,0.367 (inactive)
17,CGAUGAACACACGUCUUAUTT against Dtl,2.05 (active)
18,GCUUGGUAAAAUGAAAGUCTT against Klhl12,0.22 (inactive)
19,GCUGGUGAACCAAAAACUCTT against Ccdc3,-0.366 (inactive)
20,CGACUAUCAGCAGCUGAAGTT against Igf1r,5.27 (active)
21,AGCUGACUGUAAAAAAACCTT against Fuom,0.19 (inactive)
22,GGAUUUUGCUGUUUUGGAATT against Dsc1,0.41 (inactive)

row,Sequence,z-score
1,GGAAUUCCAAUGUUACCAUTT against Meltf,3.35 (active)
2,GGGACAUUAUGCUUAUGACTT against Srsf7,-0.513 (inactive)
3,GGAUAUGAAACACCAGAUCTT against Naip2,-1.89 (inactive)
4,GAGUGUUUCAGAUUCUUCATT against Klra8,0.329 (inactive)
5,GGGCAAUUAGUAAAGGCUATT against Eif2s3x,2.02 (active)
6,CCUAAGAGAUAAGAGCACCTT against Ppa2,0.381 (inactive)
7,GGGACUGUACUCAUUUCUATT against Rnf138rt1,-0.67 (inactive)
8,GGAGACUUAUUGAGCAAGUTT against Usp44,4.42 (active)
9,GGAAUGUGAGCUUAUCAUATT against Tlr1,-0.965 (inactive)
10,GGAACAAUUGAUAAGACGATT against Guf1,0.237 (inactive)
11,GGAUGUAUAGGUUCAGCUGTT against Dph2,0.41 (inactive)
12,GGAGUUUUUAUUCAAGGAATT against Slc35b3,-1.07 (inactive)
13,GGUUGUUAGGAAUCGAUCCTT against Rps26,0.964 (inactive)
14,GGUUCAAGGGCCAGAUCCUTT against Rpl32,0.887 (inactive)
15,GGCACUGUAGACAAACUCUTT against Stxbp1,-0.468 (inactive)
16,GGAACACAAAAGCAAAGAUTT against Prpf38b,2.2 (active)
17,GGCUCUGUUUAUCCUGGAGTT against Pcdha7,-0.0385 (inactive)
18,GGAACACCACCUUAGAGAUTT against Hnrnpa2b1,1.52 (inactive)
19,GGCUGUUUCCAAAAAGAAGTT against H1f5,-1.14 (inactive)
20,GCCUUUAAUCAACCCAAGATT against Scd1,-0.728 (inactive)
21,GGUACAAUGGCACUGUCACTT against Chrna5,-1.29 (inactive)
22,GGUCACCCUCAAGUACCCUTT against Thop1,-0.188 (inactive)

row,Sequence,z-score
1,CCCACCUUAUGGGACAAAATT against Hlf,2.05 (active)
2,GGACUUUAAAUGCAAUAUCTT against Trps1,-0.567 (inactive)
3,GGAGCAAUCUGUUAAACUATT against Vash2,0.318 (inactive)
4,GGUCAAUGCUACUAAUGAATT against Ankrd61,0.661 (inactive)
5,GGACUUCACAUUCUUGAGATT against A130010J15Rik,-0.232 (inactive)
6,GCUUGGACCAUAAAUACUGTT against Senp5,0.051 (inactive)
7,GGAGUUCAACUAGAUGUGGTT against Bcl2l13,-1.2 (inactive)
8,CGGUCUUCCCGUGGUUCAATT against Gm5114,-0.992 (inactive)
9,GGAGCUGGAAGAGUGGUAUTT against Clta,-0.535 (inactive)
10,CCUCCCUAAUGGUCCAUUATT against Cyp2j13,-0.517 (inactive)
11,GCACAAAUUUGGUAGUGUUTT against Nup50,-1.53 (inactive)
12,GAUGUCCUUCACCUUUGCCTT against Atp5d,-1.9 (inactive)
13,GGCAUGGAUUGGUGAGAUUTT against 9330175E14Rik,-0.576 (inactive)
14,GUGGCAGCUGACAUGAAUGTT against Plac8,-0.138 (inactive)
15,GCGGAGAAUAACAUAUCUCTT against Fut8,-0.521 (inactive)
16,GGAGUAGAUGACAACACUATT against Defb19,-0.401 (inactive)
17,GCCUCAAAAUGGCGGAACUTT against Casp8,-0.249 (inactive)
18,GCCAGAGUUUAUUAACUGCTT against Stxbp6,-0.809 (inactive)
19,GGUUUUGAGUGAGAAAUGGTT against Plekhb2,-0.414 (inactive)
20,GGUCCGGUCUCAGACUUCATT against Ift27,1.16 (inactive)
21,GCCUUACUUCGGAGUGCUATT against Olfr606,-4.78 (active)
22,GGACACAUUCGAAUGAACCTT against Mkrn2,0.0809 (inactive)

row,Sequence,z-score
1,GCACGUCCAUUCUGCUUUCTT against Smco4,2.4 (active)
2,GGGUUUAUUUGGUCAAGAUTT against Mpc2,-0.349 (inactive)
3,GGUAUAAGGUCAUAGAAUUTT against E230016K23Rik,0.429 (inactive)
4,GCUUGUUGCCUAGGACCUATT against Eif1ad,-1.14 (inactive)
5,GCCGUUUCGUGUGGUAUUUTT against Tm4sf1,-2.64 (active)
6,CGUGAUCGUGCGUUCCAACTT against Chrnb4,3.11 (active)
7,GGAGAUCCGGAAUUUUUAATT against Per2,-0.0639 (inactive)
8,GGCCAGUUCUAUGUCAUGATT against Usf2,-2.05 (active)
9,GCCUGCCUACGAGAUCAACTT against Mgp,-0.0804 (inactive)
10,GACGAAUAUCAUCUCACACTT against Olfr875,0.901 (inactive)
11,GGGUUCAUUUCUCAAAAUUTT against Nol7,-0.831 (inactive)
12,GGUCAUGGAAGAAGCAAAGTT against Sltm,2.08 (active)
13,CCGUUACCUUUUAAGCCUGTT against Socs6,-1.2 (inactive)
14,GGUGAAAAUCAAGCUGAAUTT against Smarca2,1.36 (inactive)
15,GGACAUGAGGACUGUAUCATT against Clec4g,-3.2 (active)
16,GGAUCUGGACUUAAUGCUCTT against Tfeb,-0.383 (inactive)
17,GGCUUUAUAUGAAACUCCUTT against Acrv1,-2.01 (active)
18,GGAACACAAUAGUACAUACTT against Slc2a4,3.98 (active)
19,GGAAUGGGAUAGAUUUGUUTT against Ung,2.51 (active)
20,GGAGAUUCGGACAAAGUGATT against Rhcg,-1.31 (inactive)
21,GCUAUGUGUUGAUUUAAAGTT against Pdk1,0.422 (inactive)
22,UCCAUUUCGACCCUUGUACTT against Romo1,-2.88 (active)

row,Sequence,z-score
1,GGAUCAAGAAAAGAUGAAATT against Galnt1,-0.858 (inactive)
2,GGAAGUUGAAUACAUUGUCTT against Arntl,0.127 (inactive)
3,CCACGAAGAGCAAGAAAACTT against Gm5941,-1.15 (inactive)
4,GGAGGUAUUAUCUGAAUUGTT against Utp14a,1.17 (inactive)
5,CCAAGAUACCUUUUUUGAGTT against Paox,0.455 (inactive)
6,GGACAAUCUGAUUCAAGUATT against Ms4a2,0.104 (inactive)
7,CCAUGCCCACUGGAUAGAUTT against Nat14,-1.21 (inactive)
8,CCUGCUCAAACUUUUGUGGTT against Ephx4,0.928 (inactive)
9,GGCAUUCACCAUACAAUGATT against Ufm1,0.687 (inactive)
10,GCACUGUGAGUGGAUACUUTT against Slc5a3,0.13 (inactive)
11,GGAACACUGGAAGAAAGAUTT against Arhgap35,-1.21 (inactive)
12,GGAUUUGUUUUCAGAUGUGTT against Zfp329,-1.56 (inactive)
13,GGAGAUUCUGUAGGUUAUUTT against Lrat,0.0632 (inactive)
14,GGUUGAUGGGUAAUAAACUTT against Nfatc4,-2.16 (active)
15,CCUCUCCAACAACCAACUATT against Lrrc47,-0.27 (inactive)
16,GCUCCUCCAUCAGUUAGAUTT against Ube2v2,-1.06 (inactive)
17,GGAACCUCUCAGAUUUUCATT against Zfp599,0.828 (inactive)
18,GGACAUAAAACUUUUCAGUTT against Foxf2,1.02 (inactive)
19,CCUCAUAAAUUCACUCUCCTT against Bpifa2,0.984 (inactive)
20,GGACACUUCCAAGUAUUGGTT against Tns1,-2.11 (active)
